# Test results reported in PubChem BioAssay AID1745846 (National Center for Advancing Translational Sciences (NCATS), 2022).
# The campaign covered roughly 1,400 compounds. About 30 (2%) were called active. Another 15% or so got no clear call; they are omitted. The sample holds actives, similar compounds and a random draw of the others, so the mix is not that of the screen. Unmarked numbers belong to inactive results. The call rests on the fitted dose curve; in most records, active means well fitted inhibition curve with a large enough effect; inconclusive means small, poorly fitted or top-dose-only effect; inactive means flat fitted curve, though single readings scatter.
# Test: Firefly Luciferase Counterscreen for Inhibitors of ATXN expression
# Conditions: luminescence; series mostly up to 57.5 µM; activity change, negative = inhibition: at the top concentration
# Excerpt: University of Utah School of Medicine, Salt Lake City, Utah
# Spinocerebellar ataxia type 2 (SCA2) is a multisystem neurodegenerative disease caused by a dominantly acting mutation leading to expansion of a polyQ domain in the ataxin-2 protein (ATXN2). SCA2 patients develop progressive ataxia and later lose function in other neuronal systems. Prominent parkinsonian signs develop in some patients. Like many neurodegenerative disorders, no symptomatic or disease-modifying treatments are known.
# The primary objective of the proposed research is to identify compounds inhibiting ATXN2 expression and to test them for efficacy in SCA2 mouse models. We have developed a cell-based assay paired with an in vivo mouse model using identical luciferase expression constructs. This approach takes advantage of an ATXN2-luciferase transgene, with the luciferase gene flanked by the upstream and downstream portions of the ATXN2 gene. Here we describe a 5-7 dose quantitative high thoroughput screen (qHTS) for compounds lowering ATXN2 expression. We screened the NIH Molecular Libraries Small Molecule Repository (MLSMR) and NCGC's mechanistically annotated (MIPE) and drug repurposing (NPC) collections of compounds for lowering expression of an ATXN2-luciferase reporter in HEK-293 cells. The assay is a multiplexed cell viability assay to ensure target reduction in the absence of cytotoxicity. Secondary qHTS assays included a CMV-luciferase reporter expressed in HEK-293 cells as well as a biochemical assay using recombinant luciferase to detect inhibitors of the reporter enzyme. Compounds that inhibit ATXN2 expression but is not cytotoxic were selected for confirmatory and secondary screens.
# PROTOCOL TABLE (as described by Inglese J, Shamu CE and Guy RK. 2007)
# SEQUENCE No. (e.g., 1, 2, 3, etc.); […] (e.g., Cells, Incubation, Reagent, etc.); VALUE; DESCRIPTION.
# 2; Compounds; 23 nL; Kalypsis pintool (Wako USA) equipped with a 1536-well pin head.
# 3; Enzyme; 1 uL; recombinant firefly luciferase (prepared in 50 mM Tris HCl pH7.5, 10 mM MgCl2, 0.05% BSA, 0.01% Tween20) at final concentration of 10 nM. Wells containing buffer only were used as control (set as 100% inhibition when normalizing data).
# 4; Incubation; 10 min; room temperature.
# 5; Detection; Luminescence; Viewlux plate reader (PerkinElmer).
# NOTES (numbers refer to Sequence numbers above)
# 1. Luciferase substrate is added to 1536 well, Greiner white assay plate. Evaporation was prevented by covering assay plates with metal lids containing holes to allow gas diffusion.
# 2. Compounds were added in a dose response manner with the final concentrations of 57, 11.4, 2.28, 0.46, 0.091, 0.018, 0.0037 uM. Vehicle-only plates, with DMSO being pin-transferred to columns 5-48, were inserted uniformly at the beginning and the end of each library to monitor and record any shifts in assay performance.
# 3. Recombinant firefly luciferase (10 nM final concentration) is added to the assay plate.
# 5. End-point luminescence is then measured on the Viewlux (PerkinElmer) imager equipped with a clear emission filter using a 2 sec exposure.
# Inglese J, Shamu CE and Guy RK, Reporting data from high throughput screening of small molecule libraries, Nature Chemical Biology, 2007, 3(8): 438-441. doi.org/10.1038/nchembio0807-438.
# On the % scale 0 is the no-effect control and ±100 the full control effect; potency means the concentration at half of the fitted maximal effect.
SMILES,"activity change, negative = inhibition",Potency
C/C(=N\NC(=O)Cc1ccc(Cl)cc1)c1ccccc1O,-5.39%,–
O=C(Nc1nc(-c2ccccn2)cs1)Nc1ccc(F)cc1F,–,25.1 µM (active)
COc1cccc(S(=O)(=O)NCc2ccc(C(=O)Nc3cccc(Cl)c3)cc2)c1,-2.18%,–
COc1ccc(/C=C2\SC(=S)N(CCCC(=O)Nc3ccccn3)C2=O)cc1OC,-8.48%,–
COC(=O)c1sc(NC(=O)c2ccc(OC)cc2OC)nc1C,–,0.1 µM (active)
Cc1cc2sc3ccc(C#CC4(O)CCCCC4)cc3c(=O)c2cc1C,–,0.251 µM (active)
COc1ccccc1Cc1c(-c2ccco2)nc2c(C)cc(Br)cn12,–,15.8 µM (active)
CCOC(=O)N1CCC(c2cc(=O)n3[nH]c(C)c(-c4ccc(F)cc4)c3n2)CC1,-8.39%,–
Cc1cc(N/N=C/c2ccccc2[N+](=O)[O-])nc(-n2nc(C)cc2C)n1,-3.89%,–
CN(C)CCCN(C(=O)c1ccco1)c1nc2ccc(Br)cc2s1,-9.87%,–
CCCCOc1ccc(C(=O)NNC(=S)NC(=O)CC)cc1,-3.45%,–
Cc1cccc(OCC(=O)Nc2ccc3c(c2)nc(CCN2CCN(c4ccccn4)CC2)n3C)c1,-8.57%,–
O=C(Nc1nc(-c2ccccn2)cs1)c1ccc(F)c(S(=O)(=O)N2CCOCC2)c1,-19.5%,–
COc1ccc(-c2oc3c(OC)c(OC)c(OC)c(O)c3c(=O)c2OC)cc1OC,-3.94%,–
Cc1cc(C(=O)CN2C(=O)c3ccccc3S2(=O)=O)c(C)n1CC1CCCO1 (stereo not drawn),–,6.31 µM (active)
c1ccc(CNc2nc(-c3ccccn3)nc3ccccc23)cc1,-7.78%,–
OC[C@@H]1CN(Cc2ccc(-c3ccccc3)cc2)C[C@H](n2cnc3c(Nc4ccccc4)ncnc32)O1,1.15%,–
O=C(CNC(=O)c1ccc(F)cc1)N/N=C/c1cc(Br)ccc1OC(=O)/C=C/c1ccco1,-1.3%,–
COCCCNCCCOc1ccc(Cl)cc1C(C)(C)C,1.71%,–
Cc1ccccc1N=Nc1ccc(O)c2ncccc12,-2.38%,–
COc1cccc(/C=N/NC(=O)Cn2nc(C)c([N+](=O)[O-])c2C)c1O,-5.2%,–

SMILES,"activity change, negative = inhibition",Potency
CN1OC[C@@H]2CN[C@H](c3ccc(-c4cc5ccccc5o4)cc3)C[C@@H]21,–,0.316 µM (active)
Cc1nc2ccccc2c(=O)n1/N=C/c1cc(Br)ccc1O,-6.67%,–
COc1ccc(CSCC(=O)N/N=C/c2ccccc2O)cc1,-4.55%,–
CCc1nc2ccc(C(=O)Nc3cccc(NS(C)(=O)=O)c3)cn2c1N(C)CCCc1ccccc1,-2.96%,–
CCCC(NCC(O)COc1ccc(-c2ccccc2)cc1)c1ccccc1 (stereo not drawn),-3.86%,–
CC(=O)Oc1ccc(C23c4ccccc4C2(OC(C)=O)c2cc(OC(C)=O)ccc23)cc1 (stereo not drawn),-2.35%,–
CCN1CCN(C(c2ccc(C(F)(F)F)cc2)c2ccc3cccnc3c2O)CC1 (stereo not drawn),-0.327%,–
O=C(NCc1ccccc1Cl)C1CCCN(C(=O)Nc2ccc(F)cc2)C1 (stereo not drawn),-2.7%,–
CC(=O)Nc1ccc(CNc2nc(NC(C)C)nc3cc(-c4ccccc4)sc23)cc1,–,14.1 µM (active)
O=S(=O)(c1ccc(F)cc1)c1snnc1-c1ccccc1,1.44%,–
COc1cc(C(=O)NC(=S)NNC(=O)c2cnccn2)cc(OC)c1OC,-7.31%,–
CC(=O)Oc1ccc(N(C(C)=O)S(=O)(=O)c2ccc(C)cc2C)c2ccccc12,-6.82%,–
Cc1sc2ncnc(NCC(O)c3ccc([N+](=O)[O-])cc3)c2c1C (stereo not drawn),-0.514%,–
Clc1ccc2nc(-c3ccccn3)c(Nc3ccc4c(c3)OCO4)n2c1,-0.752%,–
O=C(CCCN1C(=O)/C(=C/c2ccccc2Cl)SC1=S)NNC(=O)c1ccc(Cl)cc1Cl,4.34%,–
O=C(NNCc1ccccc1)c1ccccc1,–,10 µM (active)
CS(=O)(=O)c1ccc(Nc2nc(C(N)Cc3ccc(Cl)cc3)cs2)cc1 (stereo not drawn),0.635%,–
Oc1ccc(N2CCN(c3ccnc4cc(Cl)ccc34)CC2)cc1,-6.51%,–
Cc1ccc(C(C)C)c(OCc2ccc(C(=O)N/N=C/c3ccc(O)cc3O)cc2)c1,-15.1%,–
CC1C(=O)C(C)C(c2cc(Br)ccc2O)NC1c1cc(Br)ccc1O (stereo not drawn),-3.17%,–
O=C(Nc1nonc1-c1ccc(Cl)cc1)c1ccccc1,1.38%,–

SMILES,"activity change, negative = inhibition",Potency
Cc1ccc(S(=O)(=O)Nc2ccc(O)c3cccnc23)cc1,-7.92%,–
COc1ccc(C(=O)c2sc(Nc3ccccc3)nc2N)cc1OC,-16.4%,–
CC(=O)Nc1cccc(-c2ccnc3c2CC(C)(C(=O)Nc2cccc(Oc4ccccc4)c2)O3)c1 (stereo not drawn),-1.45%,–
CCCCn1c(=N)n(CCOc2ccc(C)cc2)c2ccccc21,2.78%,–
Fc1ccc(Nc2nnc(C(F)(F)F)s2)cc1Cl,-13.2%,–
Cc1nc2c(OCc3ccc(C(F)(F)F)cc3)cccn2c1N(C)C(=O)CCC1CCCC1,-4.05%,–
Cc1cc([N+](=O)[O-])nn1Cc1ccc(C(=O)N/N=C/c2ccc(O)cc2O)cc1,6.39%,–
CN1CCN(c2cc(-c3cc(O)c4ncccc4c3)ccn2)CC1,-1.23%,–
O=C1c2cccc3cc([N+](=O)[O-])cc(c23)C(=O)N1CCN1CCCC1,1.39%,–
CCC(=O)NNC(=S)NC(=O)c1ccc(C)cc1,-8.2%,–
CN1CCCC1CCOC(C)(c1ccccc1)c1ccc(Cl)cc1 (stereo not drawn),4.05%,–
O=C(CCCOc1ccc(Cl)cc1Cl)N/N=C/c1ccccc1O,-14.6%,–
Cn1ncc2c(N3CCN(c4ccc(Cl)c(Cl)c4)CC3)ncnc21,-0.373%,–
O=C(/C=C/c1ccco1)Oc1cc(Br)cc(/C=N/NC(=O)c2ccccc2O)c1,–,12.6 µM (active)
Cc1ccccc1C(=O)N/N=C/c1ccc([N+](=O)[O-])s1,–,3.55 µM (active)
C=CCc1cccc(/C=N/NC(=O)CCC(=O)Nc2ccc(F)cc2)c1O,2.3%,–
CC(CCc1ccccc1)NC(=O)c1ccc(C(=O)NC(C)CCc2ccccc2)cc1 (stereo not drawn),1.04%,–
O=C(CNC(=O)c1ccccc1Br)N/N=C/c1ccccc1O,-5.02%,–
CCC1=C(CC2NCCc3ccccc32)CC2c3cc(OC)c(OC)cc3CCN2C1 (stereo not drawn),-1.08%,–
Cc1ccc(-c2cn(-c3ccc(OC(F)F)cc3)c3[n+]2CCCCC3)cc1,-0.299%,–
CCc1ccc(NC(=O)COc2ccc(/C=C(/C#N)c3nc4ccccc4[nH]3)cc2OC)cc1,2.59%,–
